Assay results reported in the supplement of paper PMC3334620.
Over roughly 33,000 sequences, “E-score (-0.5 to 0.5)” has its median near -0.012; the highest 2% begin near 0.27. Only a selection was taken, and the highest values are over-represented in it overall.

These sequences were tested against T1, Vhr1 (UniProt P40522) (assay: PBM E-score (8-mer binding enrichment) (E-score (-0.5 to 0.5)); higher = stronger / more preferred TF binding). Conditions: protein concentration: 200 nM; construct: GST-full length.
T1 sequence: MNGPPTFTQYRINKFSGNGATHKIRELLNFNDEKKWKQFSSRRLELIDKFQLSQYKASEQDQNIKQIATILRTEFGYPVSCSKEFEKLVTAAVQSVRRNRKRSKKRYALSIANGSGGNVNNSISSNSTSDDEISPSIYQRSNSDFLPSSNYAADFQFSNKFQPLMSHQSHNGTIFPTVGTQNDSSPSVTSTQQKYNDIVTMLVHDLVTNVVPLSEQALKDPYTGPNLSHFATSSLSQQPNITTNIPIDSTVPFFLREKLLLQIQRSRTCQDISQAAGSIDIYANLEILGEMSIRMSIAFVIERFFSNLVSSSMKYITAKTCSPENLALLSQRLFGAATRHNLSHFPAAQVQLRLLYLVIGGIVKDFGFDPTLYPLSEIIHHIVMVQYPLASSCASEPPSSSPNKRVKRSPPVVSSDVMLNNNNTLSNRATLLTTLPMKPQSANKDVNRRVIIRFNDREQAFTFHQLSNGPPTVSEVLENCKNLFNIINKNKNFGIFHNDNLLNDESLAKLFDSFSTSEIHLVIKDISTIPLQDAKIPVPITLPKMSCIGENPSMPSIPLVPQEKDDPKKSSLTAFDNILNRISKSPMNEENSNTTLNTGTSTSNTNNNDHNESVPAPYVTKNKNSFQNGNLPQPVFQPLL
Method in brief: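 Bound GST-tagged yeast transcription factors, applied at about 100-200 nM to double-stranded universal all-10-mer Agilent arrays, were detected with fluorescent anti-GST. Scans were normalised with masliner. A modified Wilcoxon-Mann-Whitney statistic, the E-score, was assigned to each ungapped eight-base word pooled with its reverse complement by the Universal PBM Analysis Suite.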

Sequence	PBM E-score
ACCAACAA	0.359
ACATAGCT	-0.216
ATATTCTA	0.122
CAACCTCC	0.0131
AGTCAGAA	0.18
TACCGCGA	0.107
GCTAGTTA	0.00532
CTCACACC	0.0809
GGAATACA	0.0161
GACTCATC	0.452
ACCGCCCC	0.325
GATCATGA	0.197
AGTCGGCC	0.278
CGGCGTGA	0.142
GGCAGTCA	0.345
AAGTCCGA	-0.205
CGAGCTCC	-0.102
CACCCGCA	-0.0465
CAGACTCA	0.27
CGAGTCAA	0.278
ACACTGCA	0.0651
GAGTCGCC	0.424
TACTGCAA	-0.0559
TCGACCCA	0.166
AACCCATT	0.0791

Sequence	PBM E-score
CGTCACAG	0.152
CGCGCGCC	0.228
TCCCACCA	-0.112
ACTCAGTC	0.314
CAAGTCAG	0.208
CGCTTAAC	-0.225
ATCACCCC	0.199
AACTGAGG	-0.0666
ACTGATTC	0.283
AGAACTGA	-0.183
AGATGGGG	-0.00259
ACATGTGG	0.278
AGATATGA	0.161
AAAGTCGC	0.137
TAGTCGCA	0.309
ATATGGAA	0.178
ATGATTTC	0.249
ACCCATGA	0.287
CATTTGAA	-0.0815
AAGACTCC	0.158
AATCCATT	0.113
CTAGTCAA	0.124
CTACTCAG	0.153
CCTACACG	-0.0152
CTCAATCC	-0.0448

Sequence	PBM E-score
AGCGGTCG	-0.301
GAAGAATC	-0.1
GAGAGTAA	0.0595
CACAGTCA	0.244
CGCGACTC	0.449
CTGAATTA	-0.00808
TGGTTCAA	0.289
GGGATTTA	-0.29
ACTTAGAC	-0.127
AAGTTTGT	-0.034
AAGGGGCG	-0.0512
ACTCCAGA	0.0505
AACAGACC	0.0701
AGAGTCGG	0.329
ATAGGCAA	-0.246
GCGAGACC	-0.049
CTACCTCC	0.241
AGTCGCGG	0.351
GGAGTCGA	0.122
GTCATGTA	0.141
CAGTCGGC	0.0497
CTTGATTC	0.214
AGCGAGTG	0.192
ACGAGTTG	0.0198
ACGACTAG	0.162

Sequence	PBM E-score
ACTCTTTC	-0.172
CACCGCCA	0.242
TGAGTCAA	0.419
GGCACATA	0.13
ATAGGGGC	-0.0513
GCAGCTCA	-0.254
GGTGGGGA	0.378
AATGGTTC	0.212
CCACACCA	0.141
AGCTTCTA	-0.278
GCAAACTA	0.0776
GGAGTGCA	0.14
ACGCTAGC	-0.322
AGGGGCGA	0.113
AGACTACT	0.216
AGAGAAGA	-0.148
AAAAGCGC	-0.137
ACATTTAT	-0.0139
GTGTCTTA	0.0499
CACTACAC	0.163
AATCATGC	0.304
AGGATTCA	-0.0305
GCTCCTCA	-0.363
ATGATATG	0.315
CAACCGCC	-0.102

Sequence	PBM E-score
CCAGTCGA	0.0785
CCTCGGCC	0.00422
AGTCGCTA	0.174
GCTTAGTA	-0.171
GCCACACC	0.134
CGAGACTA	0.202
AAAGGCGC	-0.0831
CCGAGTAA	0.0614
CCCGAGTA	0.184
GACTCCAA	0.237
ACGACTAC	0.209
ATGACCAC	0.176
CGATATGA	0.125
ACGTGATG	0.00697
ACTCTTAA	-0.233
CACCCTGA	0.245
AAGACTAC	0.122
CCCACCCG	0.382
AACAGGAT	-0.0425
AGGAGTGG	0.0494
GGTCGCAC	0.0284
CTGCCCCA	0.0236
GATACATA	0.332
AAGACTCG	0.0518
CGACAGAG	0.0418

Sequence	PBM E-score
CGTCACAC	-0.021
AACAGACA	0.285
ATGATATA	0.0327
TGACTCCA	0.48
AGTAGTTG	0.29
TAGGTTGA	0.0773
ATGACTTG	0.268
AGGGAGTC	0.343
ATAGCTCA	0.0225
ACCATGTG	0.295
ATATTATC	0.0882
CGCGGGCC	0.187
GATGATGA	0.144
AGGACTGA	-0.143
TATGCTCA	0.0368
CGAAAGCA	-0.046
GTTCACTA	-0.133
ACATGCCA	0.0538
ATCATGAG	0.235
AGTCATTG	0.389
CATCACAA	0.0244
CAGTCAAC	0.216
CCCCGCGG	0.0864
CTTAGTAA	-0.0159
ACCAGTCA	0.298

Sequence	PBM E-score
AGGATTGG	-0.0691
CCGCCCCC	-0.17
GGCGTTAC	-0.119
GTAGGCGA	0.097
CCTGACGA	0.0859
GTTCTTGA	-0.0686
AGTCACTG	0.384
GATAATCA	0.301
GAATTTGC	-0.0954
GATACATC	0.224
AAATGCGA	-0.00728
ATGAGTAC	0.347
GAGCCAAC	-0.0688
CTCCGGAC	0.0766
ACTCAATG	0.159
TCTTTCCA	-0.157
ACGCACAG	0.04
ACGCGCGC	0.107
AAATCACC	0.312
ACTCCGAT	0.1
TTGGTAAA	-0.12
ACTAGTCC	0.133
GATAGTCC	0.0259
ATGCATCC	-0.152
ACTCATCC	0.412

Sequence	PBM E-score
CACCCACC	0.317
ATGGGCTC	0.272
ATATCTTC	0.11
GGGATCAA	-0.109
GTTGAGTA	0.147
GCAGCTTA	-0.0202
CGGCAGCC	0.282
AGGACTAC	0.067
AATGAATC	0.23
AAATCAGC	0.121
AGGTATGA	0.163
ATATATAG	0.132
ACCACCCC	0.112
GGTCTTTA	-0.0868
CACAGACC	0.307
CCTGAATC	0.0923
GGTAATCA	0.288
AGCCCTAC	-0.108
CTCCCCCC	-0.0954
GCCCATGA	0.262
ACCCACAG	0.157
AAGTCAAA	0.00983
CCGCCCCG	0.365
AGACACCG	0.21
ATTCATTC	0.165

Sequence	PBM E-score
ACGGTAAC	0.0764
AAGTCATC	0.323
GGAAGTCA	0.282
CCTTCCCC	0.0876
CTCACACA	0.299
ACGAATCT	-0.0246
AATCATTA	0.222
TCTCAACA	0.113
ATTGACTC	0.3
CACCATGA	0.143
CTAGGGGC	-0.146
GGTCGAAC	0.00191
GGCTATGA	0.0249
CGAGTCTC	0.0296
TGCTCAAA	-0.193
AAGAGGAT	-0.0743
AGGCCCGG	-0.234
TAGTGTGA	0.088
CAGCCAGG	0.0621
CGATGAAA	-0.0595
AGCAAATA	-0.0751
ATGTAGTC	0.286
AACTGAAT	0.00051
CGTCACAA	-0.0394
CGGGAGTA	0.00502

Sequence	PBM E-score
CTCAGTCC	-0.0479
CAACTTGG	0.0538
ATAATATA	0.3
CCATCATC	0.138
AGCGGCTC	-0.0971
ACTGGCGA	0.124
GCTATATA	0.0669
CATTAGCA	-0.152
ACACTTTA	-0.0402
CGTGAAAC	-0.243
CCCGCGGA	-0.0501
CTTAGTCA	0.376
CATACATA	0.238
GACGACGC	-0.049
CTACATAC	0.0864
CACTCCAC	0.0458
TGTCGGAA	0.0453
GGTAGCGA	-0.0248
AGGCATCG	-0.22
ATCAGTCA	0.306
AACGGTTG	0.038
CACCTTAA	-0.0968
CTGAGTCC	0.292
ATTTGGTG	-0.068
ATTTTAGC	-0.141

Sequence	PBM E-score
CCAATTCG	-0.173
ATCGTCAT	0.134
ACAGAGTG	0.0123
CCGAATGC	-0.0649
AAAGACGC	-0.154
GCCTTAGA	-0.114
AACGCTAC	-0.205
ATCCAGGG	-0.0888
AGAGCGCC	-0.134
AACCATGA	0.351
CTCAATCA	0.33
CAGGGGCC	-0.184
CATCATGA	0.276
CGTGACAA	-0.0207
AGTCAAGC	0.00212
TAATGGCA	-0.00432
AATGACTG	0.271
ATTCATCG	0.121
AATCGATG	0.107
TCTCATCA	-0.131
ACTCATGG	0.317
GATGTATA	0.242
GACTCACA	0.44
CGGCCGAA	0.185
CATGCATA	0.0152

Sequence	PBM E-score
GATAGTCA	0.357
ATTCTGGG	-0.107
CCATTCGC	0.109
CCTGATTC	0.367
CATGATGA	0.254
GACTACTC	0.31
AACTCATA	0.141
AACGAAGG	-0.252
AGGATTCC	0.0112
TAAGTACA	-0.0281
ACTCCGAC	0.332
ATTGATTG	0.0691
GGTGCACA	0.0381
AATCCTAC	-0.159
ATACTCAT	0.277
ACGTCCAT	-0.123
AGTCTACC	-0.0695
CTTGACTC	0.262
AGAGAGTC	0.215
CGTCAGTA	0.02
ACACACAT	0.275
ACCAACCA	0.163
ATCCAAGC	0.0358
AAACCCGC	0.0774
ATGGATCC	0.144

Sequence	PBM E-score
AGTCATAC	0.407
GGCGACTA	0.212
CCCAGCAG	0.0474
ACCCATAG	0.0609
ACTCATAA	0.164
AAAATAAT	0.0747
AGGATGAT	0.309
ACCGCCAC	0.0902
ACCCGCGT	0.00191
GAATCGAC	-0.005
CGGTCGAC	0.0782
CGGCCAAC	0.0556
CTACGCCC	0.0207
ACTCCCTA	0.063
CGTAATTA	-0.128
AGGTGACT	0.425
GCTGAGCA	0.149
ACGACTAA	0.194
CACGAGTC	0.324
AGGGTTGC	-0.068
CATCGATG	0.302
CCTTCGCC	-0.031
ATGCATGA	0.165
CATAGTCG	0.238
AATAGTCA	0.344

Sequence	PBM E-score
GAGGATAA	0.0571
CAGATTCG	0.069
CGTGGGAG	0.0618
AGTTGGAT	0.127
CTCCCTAA	-0.107
ACGAACCA	0.273
AACTCGGA	0.0616
ACGTTGGA	0.0766
GCCACCCC	-0.0413
ATGCTAAG	-0.0834
CATAATCC	0.105
CTCAACTA	0.106
ATGAACCA	0.294
GATGACCA	0.13
TCCGACAA	-0.0624
ACTCAGCG	0.133
ATGACTAC	0.462
CCGCGCGC	0.258
GTCACGCA	0.0821
